Results taken from PubChem BioAssay (NCI).
This is part of a sample that, as a whole, favours compounds with a hit. Of some 79,000 tested, about 15% had one in any assay. Active and inactive are the calls of the source. Rule as the data show it: active = growth inhibition above about 70%; inactive = the rest.

Tests used:
[1] = NCI Yeast Anticancer Drug Screen. Data for the rad50 strain (AID 155);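 also: 0% = growth of vehicle-only cultures of the same strain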; conditions: S. cerevisiae rad50 strain growth inhibition; at 50.0 µM; stronger effect = higher value
Summary of the method: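 Yeast carrying a defined DNA repair defect were exposed to test compounds, and growth was compared with vehicle-treated controls to give percent inhibition.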

[2] = NCI Yeast Anticancer Drug Screen. Data for the mec2-1 strain (AID 157); conditions: S. cerevisiae mec2-1 strain, at 50.0 µM, stronger effect = higher value
Summary of the method: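 Using mec2-1 yeast: add compound, measure growth, express inhibition versus vehicle-treated cultures.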

[3] = NCI Yeast Anticancer Drug Screen. Data for the sgs1 mgt1 strain (AID 161);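 also: 0% = growth of cultures given vehicle only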; conditions: S. cerevisiae sgs1 mgt1 strain, at 50.0 µM, stronger effect = higher value
Summary of the method: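 Growth of a repair-deficient yeast mutant was monitored after compound treatment and expressed as inhibition relative to vehicle-treated cultures.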

[4] = NCI Yeast Anticancer Drug Screen. Data for the cln2 rad14 strain (AID 165);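 also: 0% = growth equal to vehicle treated cultures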; conditions: S. cerevisiae cln2 rad14 strain, at 50.0 µM, stronger effect = higher value
Summary of the method: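 Yeast strain cln2 rad14, bearing defects in cell cycle control and DNA repair, serves as the test system; values reflect growth inhibition compared with vehicle.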

[5] = NCI Yeast Anticancer Drug Screen. Data for the bub3 strain (AID 167); conditions: S. cerevisiae bub3 mutant strain, at 50.0 µM, stronger effect = higher value
Summary of the method: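 Compounds were applied to a genetically altered yeast strain carrying a cell-cycle control defect. Growth inhibition was scored against vehicle-treated controls.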

[6] = NCI Yeast Anticancer Drug Screen. Data for the mlh1 rad18 strain (AID 175); conditions: S. cerevisiae mlh1 rad18 strain growth inhibition; at 50.0 µM; stronger effect = higher value
Summary of the method: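 Steps: expose repair-defective yeast to compound; measure growth; express inhibition against vehicle-treated controls.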

Measured: growth inhibition

CC12CCC3C(CCC4CC(Cl)CCC43C)C1CCC2=O (stereo not given)
inactive: [1] 9.95% | [2] 8.5% | [3] 6.25% | [4] -59.4% | [5] -6.1% | [6] -5.05%

NCCn1ccc2ccccc21
inactive: [1] 8.2% | [2] -21.2% | [3] 5.35% | [4] 7.35% | [5] -0.4% | [6] 18.2%

O=c1sc2ccccc2n1CC1CS1 (stereo not given)
inactive: [1] 22.4% | [2] -10.1% | [3] -8.75% | [4] 5.25% | [5] -27.1% | [6] -0.25%

CN(C)/N=C/c1c[nH]c2ccccc12
inactive: [1] -13.9% | [2] -13.8% | [3] -20.1% | [4] 0.5% | [5] -17.7% | [6] -8.4%

[C-]#[O+].[C-]#[O+].[C-]#[O+].[C-]#[O+].[Fe].[N-]=C(C(F)(F)F)C(F)(F)F
inactive: [1] -16.4% | [2] -19.8% | [3] -11.7% | [4] -0.25% | [5] -11.2% | [6] -25.4%

Clc1ccc(-c2ccccc2)cc1Cl
inactive: [1] 12.9% | [2] -12.5% | [3] -8.85% | [4] -0.8% | [5] 14.6% | [6] 1.9%

CNP(=S)(Oc1cc(Cl)c(Cl)cc1Cl)N1CCN(c2ccc(Cl)cc2)CC1 (stereo not given)
inactive: [1] -0.5% | [2] 2% | [3] 4.35% | [4] -0.9% | [5] -2.9% | [6] 16.4%

NC(=O)OC(CCl)CCl
inactive: [1] 35.2% | [2] -10.1% | [3] -9% | [4] -13.3% | [5] -10% | [6] -4.3%

O=C(O)CCCC(=O)CCCC(=O)O.[Pb]
inactive: [1] -20% | [2] -27.3% | [3] -11.7% | [4] -36.1% | [5] 2.05% | [6] -4.1%

CCC(Cl)COP(=O)(OCC(Cl)CC)C(CC)OP(=S)(OCC(Cl)CC)OCC(Cl)CC (stereo not given)
active: [4] 94.8%
inactive: [1] 16.6% | [2] 11.3% | [3] 65.7% | [5] 57.5% | [6] 20.9%

CC(=O)OC1CCC2(C)C(CC(=O)C3C2CCC2(C)C(OC(C)=O)CCC32)C1 (stereo not given)
inactive: [1] 7.35% | [2] 7.35% | [3] 1.5% | [4] 15.8% | [5] -4.2% | [6] 2.15%

c1ccc(NNc2ccccc2)cc1
inactive: [1] 8.5% | [2] 1.7% | [3] 0.95% | [4] -14.1% | [5] -6.15% | [6] -5.65%

C/C=C/CC1(CC)C(=O)NC(=O)NC1=O
inactive: [1] 16.9% | [2] 10.9% | [3] 11.8% | [4] 16.6% | [5] 2% | [6] 8.1%

Cc1ccc(Cl)c2c1CC(=[N+]=[N-])C2=O
inactive: [1] 10.2% | [2] 5.2% | [3] 8.7% | [4] -0.45% | [5] 10.5% | [6] 7.15%

CCN1/C(=C/C=C2\CCC(/C=C/c3sc4ccc(Cl)cc4[n+]3CC)=C2N(c2ccccc2)c2ccccc2)Sc2ccc(Cl)cc21
inactive: [1] 14.4% | [2] 32.2% | [3] 64.9% | [4] 4.05% | [5] 57.4% | [6] 56.7%

CC(CO)([N+](=O)[O-])[N+](=O)[O-]
inactive: [1] 7.45% | [2] 4.75% | [3] -0.05% | [4] -0.1% | [5] 4.8% | [6] 7.35%

COc1ccc(S(=O)(=O)F)cc1NC(=O)CCc1ccc(N2C(N)=NC(N)=NC2(C)C)cc1Cl
active: [1] 79.8% | [2] 78.5% | [3] 86.8%
inactive: [4] 16.2% | [5] 4.7% | [6] 65.2%

COc1ccc(/C=C/C=C2C(=O)NC(=S)NC2=O)cc1
inactive: [1] 25.6% | [2] 4.55% | [3] 29.1% | [4] 11.2% | [5] 0.75% | [6] 25.2%

NCCN.O=C([O-])[O-].O=C([O-])[O-].[Co+3].[K+]
inactive: [1] 1.5% | [2] 4.6% | [3] 5.2% | [4] 13.2% | [5] -8.9% | [6] -5.55%

O=C1c2ccccc2C2(O)C3C=CCCN3CN12 (stereo not given)
inactive: [1] 2.65% | [2] 9.1% | [3] -1.25% | [4] 4.15% | [5] -4.05% | [6] -6.75%

CC(C)N(C(C)C)[PH+]1O[PH+](N(C(C)C)C(C)C)O[PH+](N(C(C)C)C(C)C)O[PH+](N(C(C)C)C(C)C)O[PH+](N(C(C)C)C(C)C)O1.[C-]#[O+].[C-]#[O+].[C-]#[O+].[C-]#[O+].[C-]#[O+].[C-]#[O+].[C-]#[O+].[Cr].[Cr] (stereo not given)
inactive: [1] 17.7% | [2] -5.45% | [3] -14.5% | [4] -0.75% | [5] 2.8% | [6] -3.8%

C[C@]12CC[C@H](O)C=C1CC[C@@H]1[C@@H]2CC[C@]2(C)C(c3ccc(=O)oc3)CC[C@]12O (stereo not given in full)
inactive: [1] -2.85% | [2] -12.9% | [3] 17.9% | [4] 10.9% | [5] 0.05% | [6] 8.75%

CC1N2C3(c4ccccc4)OC(c4ccccc4)(c4ccccc43)C12c1ccccc1 (stereo not given)
inactive: [1] 9.8% | [2] 13.2% | [3] 4.95% | [4] 31.9% | [5] 0.8% | [6] 4.05%

Clc1ccc(N2CCN(c3ccc(Cl)cc3)CC2)cc1
inactive: [1] -20.1% | [2] 1.45% | [3] -6.75% | [4] 1.25% | [5] -6.9% | [6] 6.05%

Nc1c(Cl)c(Cl)nc(C(=O)O)c1Cl
inactive: [1] 16% | [2] 9% | [3] 7.05% | [4] 3.8% | [5] 21.5% | [6] 24.2%

CC(C)=CCC12Cc3ccc(O)cc3C(C(C)CN1)C2C (stereo not given)
inactive: [1] -1.5% | [2] 9.8% | [3] 27.8% | [4] 11.8% | [5] 10.7% | [6] 25.7%

O=C1OC(C(O)CO)C(O)=C1OC[N+]1(CCCl)CCN(CCCl)CC1 (stereo not given)
inactive: [1] 11.8% | [2] 12.7% | [3] 4.9% | [4] 4.7% | [5] 10.3% | [6] 9.4%

C=C[Se](=C(C#N)C#N)c1ccccc1 (stereo not given)
inactive: [1] -3.35% | [2] 28% | [3] 5.75% | [4] 4.35% | [5] -16.4% | [6] 0.7%

c1ccc(N=Nc2ccccc2)cc1
inactive: [1] -1.25% | [2] -7.5% | [3] -4.2% | [4] -9.55% | [5] -5.15% | [6] 24.6%

CC(=O)C(C)(C)C
inactive: [1] 0% | [2] -1.45% | [3] 5.15% | [4] 3% | [5] 3.5% | [6] 24.1%

O=C(Cc1ccc(N(CCCl)CCCl)cc1)NC1CCCC1
inactive: [1] -0.05% | [2] -16.6% | [3] -13.9% | [4] -22.9% | [5] -2.3% | [6] 18.1%

CNC1=C(C)C(=O)C2=C(C1=O)C(COC(N)=O)C1(OC)C3NC3CN21 (stereo not given)
inactive: [1] 58.8% | [2] 53% | [3] 52% | [4] 60.6% | [5] 31.4%
active: [6] 83.8%

O=P(O)(O)SP(=O)(O)O.[Mn]
inactive: [1] -14.7% | [2] -14.2% | [3] -1.9% | [4] -30.2% | [5] -11.7% | [6] -16.1%

O=[N+]([O-])c1cccc(P(=O)(O)O)c1
inactive: [1] -7.3% | [2] 53.5% | [3] 3.35% | [4] 5.25% | [5] -4.5% | [6] 0.85%

c1ccc(N2CCNCC2)cc1
inactive: [1] -11.3% | [2] 4.45% | [3] -27.2% | [4] -28.6% | [5] -0.8% | [6] -1.5%

O=C(CP(=O)(O)O)c1cccs1
inactive: [1] -10.6% | [2] -10.3% | [3] -28% | [4] -10.8% | [5] -17.8% | [6] -18.9%

CCCCCCN(CCCCCC)C1C=CCCC1 (stereo not given)
inactive: [1] -5.4% | [2] -11.2% | [3] 0.25% | [4] -32.6% | [5] -2.2% | [6] -4.15%

CC(C)/C=C/C1(C(C)C)C(=O)NC(=O)NC1=O
inactive: [1] 19.5% | [2] 9.5% | [3] -4.85% | [4] 14.1% | [5] 3.9% | [6] 3.1%

CCCCCCCCCCC(C(=O)c1ccccc1)N1CCOCC1 (stereo not given)
inactive: [1] -14.7% | [2] -2.95% | [3] 10.9% | [4] -8.3% | [5] 3.85% | [6] -8.4%

CC(C)CNC12CN3CN(CN(C3)C1)C2
inactive: [1] -9.25% | [2] -11.2% | [3] -6% | [4] -27.9% | [5] -4.85% | [6] -23.7%
